Whole data set: some 25,000 sequences, median “ln(normalized median fluorescence intensity)” near 9.7, cut for the highest 2% near 11. Only a selection was taken, and the highest values are over-represented in it overall.
What follows are sequences tested on PfAP2-HC AP2 domain (GST-tagged) (assay: gcPBM binding intensity (ln(normalized median fluorescence intensity)); higher = stronger DNA binding).
How it was run: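 GST-tagged P. falciparum DNA-binding domains, expressed in E. coli (about 25 μg on average), were applied for 1 h to an Agilent 4 × 180k array of primer-extended double-stranded 36-bp intergenic genomic probes plus negative controls. The binding buffer was 1× PBS with 1% milk, 0.2 mg/ml BSA, 0.5% salmon testes DNA and 0.03% Triton X-100. Bound protein was detected with Alexa488 anti-GST antibody and scanned at 488 nm. Binding intensity is the highest Masliner-normalised natural-log median intensity across replicate spots of either probe orientation.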

Row | Sequence | gcPBM binding intensity (ln)
1 | TCAAAGCACACATACACACACATATAGATTTATATA [CACACA_site6272] | 10.2
2 | CAACATTTGAGACACACACACATACAAACAAACAAA [CACACA_site7538] | 11.2
3 | TAAAATATAAGACACACACACATATATTTATATATC [CACACA_site6248] | 10.5
4 | AACATTCTATGTTGCACACAAAGAGAAAAATTTATT [CACACA_site3995] | 9.78
5 | CATACACATAGACACACACACATATATACCTATATA [CACACA_site6644] | 10.8
6 | AATATTTATAAAGACACACAAACAAAAAGGATAAAA [CACACA_site2985] | 10.3
7 | CTAAGAAAAAATAAAGCACACAAATATTTTAAAAAC [CACACA_site9094] | 9.93
8 | GCTTGGATATATTAATGTACTTATATATTATGTTGT [XGTACX_site3768] | 9.82
9 | AAAAATTTGGCATACACACACACACCGACACAGACA [CACACA_site4489] | 10.5
10 | AAGAAAAAAAAAAAAACACACATATATATATATATA [CACACA_site2027] | 10.2
11 | TAAAAGGATACATATACACACATATATATATATATA [CACACA_site2791] | 9.85
12 | TACTAAAACCCATACACACACATATTTATAGTACCA [CACACA_site7484] | 10.6
13 | ATTAAATAAAAAAACACACACATATATACATATATA [CACACA_site3445] | 10.6
14 | TTACTCAAACAAACAAAAAAAAAAAAAAAAAAAAAA [TGCATGCA_negctrl_site457] | 8.89
15 | CTTATACATTATTAACGTACATGTTATATGAATAAC [XGTACX_site5752] | 9.6
16 | ATTCTCCATGTTTGATGTACTCATATGACGACGGAG [XGTACX_site4923] | 9.52
17 | TGTATTAATAAAAATACACACATCATATTATATAAA [CACACA_site3534] | 9.73
18 | ATTTTTTCTTTTCGATGTACCCTTCTTATTCTTTAT [XGTACX_site3782] | 10.1
19 | AAATTGTCAAAACACGCACACACATATACATAATAA [CACACA_site1743] | 10.9
20 | ATAAACAATTAACAAACATGCAAATTTTAAATGTGT [TGCATGCA_site919] | 9.68
21 | TATGTGTTCAGTATTGCACACACACTCCAAAATAAA [CACACA_site8018] | 10
22 | TAATTATGCGGACACACACACACACCCAACTAAAAA [CACACA_site5427] | 10.9
23 | TTTAATAATATAATGTGTACTTAAAAATTTATATAT [XGTACX_site5821] | 9.44

Row | Sequence | gcPBM binding intensity (ln)
24 | AAAAAAAAAAAAAACACACACACACCCATACAAAAT [CACACA_site1446] | 11.6
25 | AATATATTTTAATACACACACACATATATATATATA [CACACA_site5969] | 10.4
26 | GATAACATAATATGTTGTACATAAAAATTTTTATCA [XGTACX_site1969] | 9.62
27 | TATTAAACGAAACACACACACACACCCATATATAAA [CACACA_site759] | 11.5
28 | ACATTCACAAAATTTTGTACACATATATATATATAT [XGTACX_site3518] | 9.96
29 | CATATACATACACATACACACATACACCCATACACA [CACACA_site8514] | 10.2
30 | TCATTTTATTTTTTCACACACACATATATATATATA [CACACA_site3333] | 10.2
31 | AAAAAAAACAGACACATACACACAAAAATGTTATAA [CACACA_site82] | 10.9
32 | AATCCTTACGGACACACACACACGAATAAATAAAAA [CACACA_site4422] | 11
33 | CACGCGCACGAACACACACACACACGCATATAAATA [CACACA_site7103] | 11
34 | ATATTCATTAACCACACACACAAAAAAAATAAAATT [CACACA_site3801] | 10.2
35 | ACATTATATAAAATATGTACATATAAAAAATTCTAT [XGTACX_site1617] | 9.77
36 | TTATACACAAAAAAAAAAATATATATATATATATAT [XGTACX_negctrl_site5] | 9.49
37 | AAATATATTTCACGCACACACACCCCAAATAAATTT [CACACA_site3820] | 11.2
38 | AATATATAGCTAAAAACACACAAATATATACACATA [CACACA_site9203] | 9.97
39 | AATATTCGTAATTGATGTACTTGTAATTCATACATT [XGTACX_site8314] | 9.67
40 | TTGTGTACATATTAAGTGCATATATATATATATATA | 10.4
41 | TAAATTTATAGACACACACACATATAAATAAATATA [CACACA_site6530] | 10.8
42 | AATATTTTTTTATAAACACACATATATATAAATATA [CACACA_site3524] | 9.53
43 | TTGTAGGAATTTATTTTGACTGATAATTAATACGTT [GTGCAC_negctrl_site46] | 9.47
44 | AAAAAAAAAACACGCGCACACACACCCACCCACCCA [CACACA_site8689] | 10.9
45 | TAATATATTAATATATGTACATATTTATATATCTAC [XGTACX_site7117] | 9.81
46 | TTTATTTTTATGGTCACACATATTTTTAAAACTATA [CACACA_site4372] | 9.77

Row | Sequence | gcPBM binding intensity (ln)
47 | ACATATAAATATTGTGTGCACACACATAATATATAT | 11.3
48 | AAATACCTTATATATACACACTATGTTTTTCTTTTT [CACACA_site4792] | 9.97
49 | TATACAGATAAATACACACACATATATATATATATA [CACACA_site4178] | 9.86
50 | TATAAAACAAATATATGTACATATCATAGTATAATA [XGTACX_site2965] | 9.75
51 | AAAAAATATATTAAGGCACACACATACATATATATA [CACACA_site9239] | 10.2
52 | ATTTATTATATATAGTGTACGTTCTTAATTATAATT [XGTACX_site7480] | 9.69
53 | GTAAAAATAAAAACTGGTACACAAGTTGTTATAAAA [XGTACX_site502] | 9.76
54 | AAATCATGTTGAAGGGGTACAAAATATGTAATGTTG [XGTACX_site6222] | 9.82
55 | TTTTTGTTATATAAAGTGCAGTGACAAGCAGTTTAA | 9.56
56 | ACCCATTTAACAAAATGTACATTATTATAATTACTT [XGTACX_site7105] | 9.72
57 | CTATGAACACACACATGTACATATATTAACTCGCTA [XGTACX_site8805] | 9.98
58 | TTTTTATGTTATCAAATAAATATAAATATAATTCAT [CACACA_negctrl_site1522] | 9.32
59 | GCCAAAAGGATATGCACACACACACCCATATATATA [CACACA_site2198] | 10.6
60 | ACCGTGGGAGGACACACACACACACCCACATATATA [CACACA_site4339] | 10.8
61 | GTATTATATTTTAATACACACCCAAATATTAAAAAG [CACACA_site8968] | 9.77
62 | AGCCACTTAAAATACACACACACCAAAAAAAAAAAA [CACACA_site5497] | 10.2
63 | CTAAAACAATAAATCACACATACATAGGATAATATA [CACACA_site4247] | 9.81
64 | TATATACACATATATAAACACACAAAAAAAAAAAAA [CACACA_site8626] | 9.82
65 | TATTTGTAAAAATTGTGTACTTAGAAAATTCCAAAA [XGTACX_site6007] | 9.22
66 | ATTAAATACATTAACACACACACAAATATATACATA [CACACA_site2881] | 10.7
67 | ATTTATTTTTTACATTGTACATATTTATTCCTTTTA [XGTACX_site8028] | 9.95
68 | TTTAATTCTTATATTTGTACAGATTCATAATTAAAT [XGTACX_site7465] | 9.41
69 | AAATTAATAAGTCACACACACATATATAATATATAT [CACACA_site799] | 10.4

Row | Sequence | gcPBM binding intensity (ln)
70 | CATACACAGAAACACACACACATATATACATATATA [CACACA_site1094] | 10.4
71 | AAAATATATACACAAACATGCATATAATAAATAAAT [TGCATGCA_site711] | 9.99
72 | TAAATTAAAAAAAATACACACACACCGACACATATA [CACACA_site9084] | 10.6
73 | GATTATTTTATAAGTACACACATTTATCTATAATAA [CACACA_site7256] | 9.69
74 | AAAATATATATAACTTGTACATATACATACGTATAT [XGTACX_site4570] | 9.77
75 | AAAAAAAAAAAAGAAACACACATATATATATATATA [CACACA_site140] | 9.68
76 | TTTATTAAACTTGACACACACACACCCACATATATA [CACACA_site760] | 10.2
77 | ATATATATATATATGTGTACATATATATATCATATG [XGTACX_site3126] | 9.68
78 | AAAAAAAAAAAGCACACACACATATGAGTATATATA [CACACA_site4683] | 10.3
79 | TTATACGATAATATGACACACAATACAAAAATGTAA [CACACA_site1918] | 9.86
80 | AAACTTGACGAACACACACACACATATATAAAAAAA [CACACA_site6494] | 11.5
81 | TCTTCCATTTTTATTACACACATAAATATGAAATCG [CACACA_site3471] | 9.74
82 | AAAAAATATAAAAAAACACACAAAAAAAAAAAAAAA [CACACA_site1382] | 9.71
83 | TTTTATAAATATTATACATGCATAATGATAAAAAAA [TGCATGCA_site927] | 9.55
84 | AAACAAAAAAAATAAGCACACATATATATATATATA [CACACA_site8173] | 9.7
85 | TAGGAAAAGAAAAGCACACACATAAATAGATATATA [CACACA_site6382] | 10.3
86 | CATTTGCACCCGCACACACACATAAAAAGAAAAATA [CACACA_site4350] | 11.1
87 | CACAGACACCCATACACACACATACCCATATATATA [CACACA_site5023] | 10.3
88 | AGCACCCACCAACACACACACACACCCACCCACCCA [CACACA_site8011] | 11.2
89 | TAAATAAATATATATTCACACACAAACATATATATA [CACACA_site9332] | 10.5
90 | CCCTTAATATAAAGCACACATATATATAATATATAT [CACACA_site4439] | 9.79
